Reference: PubChem BioAssay (NCI)
Several values for one entry are separate records, joined by “and”; a condition that tells them apart may be missing. Equal values may be shown once. The panel holds about 83,000 compounds, 20% with a hit somewhere; the sample as a whole holds those more often.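 Plates (96-well) were seeded with cells, treated with compound at one concentration, and incubated for 48 hours before percent growth was determined.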 Activity calls are given as the source filed them. Rule for the calls: active = growth percent below 10; inactive = the rest.

Legend:
Test in all cases: NCI-60 one-dose screen, 48 h (100 = growth as untreated, 0 = no growth, -100 = all killed)
Conditions in all cases: 10 µM unless noted
SR leukemia = system: SR leukemia
RPMI-8226 leukemia = system: RPMI-8226 leukemia
OVCAR-8 ovarian = system: OVCAR-8 ovarian
OVCAR-5 ovarian = system: OVCAR-5 ovarian
OVCAR-4 ovarian = system: OVCAR-4 ovarian
SK-OV-3 ovarian = system: SK-OV-3 ovarian
IGROV1 ovarian = system: IGROV1 ovarian
OVCAR-3 ovarian = system: OVCAR-3 ovarian
HS 578T breast = system: HS 578T breast
NCI/ADR-RES ovarian = system: NCI/ADR-RES ovarian
T-47D breast = system: T-47D breast
BT-549 breast = system: BT-549 breast
MDA-MB-435 melanoma = system: MDA-MB-435 melanoma
MCF7 breast = system: MCF7 breast
HCT-116 colon = system: HCT-116 colon
HCC-2998 colon = system: HCC-2998 colon
KM12 colon = system: KM12 colon
SW-620 colon = system: SW-620 colon

Measured: growth

COCCn1cc(-c2csc(-c3cn(C)c4ccc(F)cc34)n2)c2cccnc21
inactive: SR leukemia 33.8% | RPMI-8226 leukemia 67.7% | OVCAR-8 ovarian 71.3% | OVCAR-5 ovarian 80.7% | OVCAR-4 ovarian 47.8% | SK-OV-3 ovarian 92.6% | IGROV1 ovarian 93.9% | OVCAR-3 ovarian 76% | HS 578T breast 63.1% | NCI/ADR-RES ovarian 58.6% | T-47D breast 25.2% | BT-549 breast 63.8% | MDA-MB-435 melanoma 40.8% | MCF7 breast 25.9% | HCT-116 colon 75.5% | HCC-2998 colon 49.6% | KM12 colon 40%

Cc1cc(N2CCN(CC(=O)Nc3ccc4c(ccn4Cc4ccccc4)c3)CC2)nc(N2CCCCCC2)n1
inactive: SR leukemia 29.2% | RPMI-8226 leukemia 41.5% | OVCAR-8 ovarian 31.6% | OVCAR-5 ovarian 75.6% | OVCAR-4 ovarian 51.8% | SK-OV-3 ovarian 48.2% | IGROV1 ovarian 42.3% | OVCAR-3 ovarian 62.8% | HS 578T breast 62.8% | NCI/ADR-RES ovarian 39.6% | T-47D breast 42.7% | BT-549 breast 65.1% | SW-620 colon 56.8% | MCF7 breast 20.5% | HCT-116 colon 38.8% | HCC-2998 colon 64.5% | KM12 colon 37.6%

CCC(=O)Oc1cc(Cl)c(Cl)cc1Cl
inactive: SR leukemia 101% | RPMI-8226 leukemia 102% | OVCAR-8 ovarian 96.9% | OVCAR-5 ovarian 90.2% | OVCAR-4 ovarian 101% | SK-OV-3 ovarian 107% | IGROV1 ovarian 108% | OVCAR-3 ovarian 113% | HS 578T breast 97.4% | NCI/ADR-RES ovarian 108% | T-47D breast 101% | BT-549 breast 102% | SW-620 colon 107% | MCF7 breast 93% | HCT-116 colon 94.3% | HCC-2998 colon 94.8% | KM12 colon 107%

Cc1ccc(NC(=O)c2sc3nc(C)c(C(=O)c4ccccc4)cc3c2N)cc1
inactive: SR leukemia 45.2% | RPMI-8226 leukemia 90.1% | OVCAR-8 ovarian 94.6% | OVCAR-5 ovarian 97.6% | OVCAR-4 ovarian 89.3% | SK-OV-3 ovarian 45.8% | IGROV1 ovarian 95% | OVCAR-3 ovarian 94.8% | HS 578T breast 75.9% | NCI/ADR-RES ovarian 95.2% | T-47D breast 87.7% | BT-549 breast 84.7% | MDA-MB-435 melanoma 39.5% | MCF7 breast 70.9% | HCT-116 colon 97.7% | HCC-2998 colon 106% | KM12 colon 76.2%

O=C(N=Nc1c(O)[nH]c2ccccc12)Nc1ccc(Br)cc1
inactive: SR leukemia 76.7% | RPMI-8226 leukemia 66.9% | OVCAR-8 ovarian 98.9% | OVCAR-5 ovarian 81.4% | OVCAR-4 ovarian 102% | SK-OV-3 ovarian 97% | IGROV1 ovarian 85.2% | OVCAR-3 ovarian 97.4% | HS 578T breast 87.4% | NCI/ADR-RES ovarian 97.2% | T-47D breast 91.6% | BT-549 breast 89% | MDA-MB-435 melanoma 90.4% | MCF7 breast 79.1% | HCT-116 colon 88.6% | HCC-2998 colon 104% | KM12 colon 92.4%

Cc1nn(-c2nc(-c3cc4ccccc4oc3=O)cs2)c(C)c1N=Nc1ccccc1
inactive: SR leukemia 90.4% | RPMI-8226 leukemia 101% | OVCAR-8 ovarian 106% | OVCAR-5 ovarian 106% | OVCAR-4 ovarian 102% | SK-OV-3 ovarian 110% | IGROV1 ovarian 105% | OVCAR-3 ovarian 101% | HS 578T breast 108% | NCI/ADR-RES ovarian 104% | T-47D breast 95.3% | BT-549 breast 99.7% | SW-620 colon 103% | MCF7 breast 89.3% | HCT-116 colon 105% | HCC-2998 colon 111% | KM12 colon 100%

CCOc1ccc(C(=O)Cc2ccccc2)cc1
inactive: SR leukemia 93.4% and 92.3% | RPMI-8226 leukemia 106% and 95% | OVCAR-8 ovarian 109% and 106% | OVCAR-5 ovarian 103% and 109% | OVCAR-4 ovarian 105% and 106% | SK-OV-3 ovarian 121% and 117% | IGROV1 ovarian 116% and 110% | OVCAR-3 ovarian 120% and 125% | HS 578T breast 107% | NCI/ADR-RES ovarian 107% and 104% | T-47D breast 98% and 100% | BT-549 breast 113% and 116% | MDA-MB-435 melanoma 106% and 102% | MCF7 breast 103% and 104% | HCT-116 colon 107% and 110% | HCC-2998 colon 106% and 98.2% | KM12 colon 116% and 110%

O=C(Nc1ccc2ncsc2c1)c1csc(Nc2ccc3[nH]ncc3c2)n1
inactive: SR leukemia 29.1% | RPMI-8226 leukemia 13.6% | OVCAR-8 ovarian 45.7% | OVCAR-5 ovarian 78.6% | OVCAR-4 ovarian 74.8% | SK-OV-3 ovarian 52.9% | IGROV1 ovarian 59.1% | HS 578T breast 37.7% | NCI/ADR-RES ovarian 56.9% | T-47D breast 36.4% | BT-549 breast 73.4% | MCF7 breast 21.6% | HCT-116 colon 47.5% | HCC-2998 colon 72.5% | KM12 colon 30.9%
active: OVCAR-3 ovarian 8.38% | MDA-MB-435 melanoma -27.1%

CCN1C(=S)N(CC)C2C1NC(=S)N2/N=C/C=C/c1ccccc1 (stereo not given)
inactive: SR leukemia 20% | RPMI-8226 leukemia 41.4% | OVCAR-8 ovarian 41.6% | OVCAR-5 ovarian 54.5% | OVCAR-4 ovarian 61% | SK-OV-3 ovarian 35.5% | IGROV1 ovarian 37.9% | HS 578T breast 12.1% | NCI/ADR-RES ovarian 15.4% | T-47D breast 36.9% | BT-549 breast 47.5% | SW-620 colon 28% | MCF7 breast 17.8% | HCT-116 colon 22.8% | HCC-2998 colon 56.7% | KM12 colon 22%
active: OVCAR-3 ovarian 3.77%

CC/C(=C(/c1ccc(O)cc1)c1ccc(OCCN2CCCCCC2)cc1)c1ccc(Cl)cc1
active: SR leukemia -24% | RPMI-8226 leukemia -41.6% | HCT-116 colon -53%
inactive: OVCAR-8 ovarian 83.6% | OVCAR-5 ovarian 75% | SK-OV-3 ovarian 96.4% | IGROV1 ovarian 77.3% | OVCAR-3 ovarian 61% | HS 578T breast 85.3% | NCI/ADR-RES ovarian 84.5% | T-47D breast 51.9% | BT-549 breast 69.8% | MDA-MB-435 melanoma 81.1% | SW-620 colon 62.6% | MCF7 breast 13% | HCC-2998 colon 28.8% | KM12 colon 38.2%

CN(Cc1ccccc1)c1nc(Cl)c(C2CC(c3ccc4c(c3)OCO4)=NN2c2cc(Cl)cc(Cl)c2)s1 (stereo not given)
inactive: SR leukemia 98.6% | RPMI-8226 leukemia 83.7% | OVCAR-8 ovarian 105% | OVCAR-5 ovarian 106% | SK-OV-3 ovarian 92.9% | IGROV1 ovarian 95.3% | OVCAR-3 ovarian 103% | HS 578T breast 96.5% | NCI/ADR-RES ovarian 104% | T-47D breast 86.1% | BT-549 breast 104% | MDA-MB-435 melanoma 97.2% | SW-620 colon 99.1% | MCF7 breast 78.2% | HCT-116 colon 87% | HCC-2998 colon 106% | KM12 colon 98.5%

O=C(NNc1ccccc1)c1ccccc1
inactive: SR leukemia 104% | RPMI-8226 leukemia 82.2% and 76.6% | OVCAR-8 ovarian 106% and 73.5% | OVCAR-5 ovarian 77.2% and 68.7% | OVCAR-4 ovarian 94.5% and 64.6% | SK-OV-3 ovarian 95.5% and 103% | OVCAR-3 ovarian 81.4% and 101% | HS 578T breast 90.8% and 99.1% | NCI/ADR-RES ovarian 64.3% and 57.6% | T-47D breast 56.5% and 36.8% | BT-549 breast 105% and 72.2% | MDA-MB-435 melanoma 69.4% | SW-620 colon 57.1% and 45.7% | MCF7 breast 82.9% and 90.4% | HCT-116 colon 79.6% and 68.5% | HCC-2998 colon 85.6% | KM12 colon 33.5%

Nc1[nH]nc(Nc2ccccc2)c1-c1nc2ccccc2s1
inactive: SR leukemia 13.6% | RPMI-8226 leukemia 24% | OVCAR-8 ovarian 38.4% | OVCAR-5 ovarian 34.5% | SK-OV-3 ovarian 48.8% | IGROV1 ovarian 28.5% | OVCAR-3 ovarian 25.3% | HS 578T breast 47.2% | NCI/ADR-RES ovarian 30% | BT-549 breast 38.1% | MDA-MB-435 melanoma 22.8% | SW-620 colon 15.5% | MCF7 breast 12.4% | HCC-2998 colon 18.3% | KM12 colon 15.6%
active: T-47D breast 2.9% | HCT-116 colon 3.73%

CCOC(=O)C(=Cc1ccc(C#N)cc1)C(=O)OCC
active: SR leukemia 0.158% | RPMI-8226 leukemia -1.68% | T-47D breast 9.64% | MDA-MB-435 melanoma 8.84% | SW-620 colon 0.79% | HCT-116 colon -13.1%
inactive: OVCAR-8 ovarian 34.5% | OVCAR-5 ovarian 30.8% | SK-OV-3 ovarian 84.9% | IGROV1 ovarian 32.7% | OVCAR-3 ovarian 17% | HS 578T breast 78.5% | NCI/ADR-RES ovarian 20.3% | BT-549 breast 47.3% | MCF7 breast 12.3% | HCC-2998 colon 78.7% | KM12 colon 29.8%

O=C(Nc1ccc(Cl)c(Cl)c1)Nc1ccc(Cl)c(Cl)c1
-87% (active) and 29.5% (inactive): SK-OV-3 ovarian
-16.6% (active) and 28.9% (inactive): SR leukemia
-96.3% (active) and 14% (inactive): KM12 colon
-36.5% (active) and 10.6% (inactive): RPMI-8226 leukemia
-54.9% (active) and 14.6% (inactive): NCI/ADR-RES ovarian
-85.3% (active) and 41.8% (inactive): OVCAR-5 ovarian
-95.9% (active) and 22.8% (inactive): HCC-2998 colon
-51.5% (active) and 12.6% (inactive): T-47D breast
active: IGROV1 ovarian -86.4% and 4.75% | OVCAR-3 ovarian -95.3% and 6.41% | HCT-116 colon -89.9% and 4.25%
-45% (active) and 48.8% (inactive): HS 578T breast
-78.7% (active) and 23.2% (inactive): OVCAR-8 ovarian
-75.9% (active) and 13.6% (inactive): MCF7 breast
-83.3% (active) and 37.7% (inactive): BT-549 breast
-80.9% (active) and 13.6% (inactive): MDA-MB-435 melanoma
-60.5% (active) and 19.3% (inactive): SW-620 colon
